Assay outcomes: PubChem, National Center for Advancing Translational Sciences (NCATS)
Shown are actives, neighbours in structure and some others; about 13% of the full set was active somewhere.
HCV inhibitor – inhibitors of hepatitis C virus infection; AID 651820; Potency, µM (titrated, usually from 41.8 µM), inactives show at the highest dose activity change, negative = inhibition, most hits filed as inhibitors; Huh7.5.1 HCVcc-Cre infection, luciferase reporter, 44 h; actives 3.4% (n = 340,000); active = well fitted inhibition curve with a large enough effect; inconclusive = small, poorly fitted or top-dose-only effect, or another doubt; inactive = no such curve, though single readings can be large or run the other way; also: potency is read from the fitted curve at half-maximal effect; % is scaled to controls: 0 for no effect and ±100 for the full control effect
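Infectious HCVcc-Cre (~0.5 moi) was added to cells just after compound, with cells seeded 4 h earlier at 1,000 per well. Luciferase activity after 44 h culture reported infection; substrate was incubated 15 min at room temperature before reading.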
Lassa entry inh – blocks Lassa virus binding to or entry into cells; Lassa virus pseudotype entry inhibition, cell reporter; Potency, µM (series often up to 37.9 µM), without a hit: top-dose activity change, negative = inhibition, most hits filed as inhibitors; actives 1.2% (n = 300,000); AID 540256; calls by dose curve; tested in HEK293 cells; also: potency is read from the fitted curve at half-maximal effect; % is scaled to controls: 0 for no effect and ±100 for the full control effect; nearly all actives have a fitted effect of over 50% in size
FMDV antiviral – blocks foot and mouth disease virus; FMDV antiviral cell-based qHTS; Potency, µM (doses to about 57.9 µM), inactives show at the top dose activity change, negative = inhibition, actives largely listed as inhibitors; actives 1.2% (n = 410,000); AID 1159524; calls by dose curve; tested in HEK293T cells; also: read-out not given here; potency is read from the fitted curve at half-maximal effect; % is scaled to controls: 0 for no effect and ±100 for the full control effect; nearly all actives have a fitted effect of over 45% in size
MARV entry inh – blocks Marburg virus binding to or entry into cells | actives 1.8% (n = 300,000) | AID 540276 | Potency, µM (titrated, usually from 37.8 µM), for inactives: at the highest dose activity change, negative = inhibition, usual class: inhibitors | Marburg virus pseudotyped entry inhibition, cell reporter; calls by dose curve; tested in HEK293 cells; also: potency is read from the fitted curve at half-maximal effect; % is scaled to controls: 0 for no effect and ±100 for the full control effect
Cycloheximide cs – counter-screen for Shiga toxin inhibitors: cycloheximide protein synthesis inhibition. cell reporter, cycloheximide protein synthesis inhibition counterscreen. max response, %. actives 12% (n = 300,000). AID 2314; in the data active = max response mostly above about 13%, no sharp cut-off; inactive = mostly below about 14%; also: read at 38.3 µM for the half of the compounds with a filed dose; 0% is about no effect
Shiga toxin inh – inhibitors of Shiga toxin in Vero cells. actives 9.2% (n = 290,000). inhibition, % at 38.7 µM. Vero cells, Shiga toxin protein synthesis inhibition reporter; in the data active = inhibition mostly above about 28%, no sharp cut-off; inactive = mostly below about 43%; also: 0% is about no effect
The depositor's hits bear a star; i = inactive; ? = inconclusive; . = not tested or not shown; ! = not active in a repeat; [ ] = dose if it differs, or a comment.

SMILES	HCV inhibitor	Lassa entry inh	FMDV antiviral	MARV entry inh	Cycloheximide cs	Shiga toxin inh
CCSCCCn1[nH]c2ccccc2c1=O	.	.	19.7%	.	.	.
CC(C)(C)c1ccc(C(=O)Nc2ccc(CC(=O)O)cc2)o1	-4.2%	2.31µM*	0.794µM*	?	-11.7	-19.3
COCCCNC(=O)c1sc2nc(C)c(C(=O)Nc3ccc(C)cc3C)c(-c3ccc(Br)cc3)c2c1N	.	-25.0%[46.1 µM]	-29.2%	?	.	.
Cc1cc(NC(=O)CSc2nccn2-c2cccc(C)c2C)no1	11.2µM*	?	0.0%	?	-2.4	18.2
COc1ccccc1Nc1nnc(SCC(=O)NC2CCCC2)s1	7.6%	.	4.2%	.	.	.
CCC1CCCCN1C(=O)COC(=O)c1cccs1 (stereo unspecified)	20.2%	-0.1%	25.7%	?	.	.
COc1cc2c(cc1NC(=O)c1cccc([N+](=O)[O-])c1)oc1ccccc12	?	?	12.6µM*	?	-2.8	-3.2
COc1cc(OC)c(NC(=O)Nc2ccc3c(c2)N(C)C(=O)c2ccccc2S3)cc1Cl	.	-23.8%[46.1 µM]	12.0%	10µM*	.	.
CCOC(=O)c1c(C)[nH]c(C(=O)COC(=O)c2ccc(O)cc2O)c1C	?	.	-20.9%	.	18.5*	17.5
CN(/N=C/c1ccccc1Cl)c1ncc(Cl)cc1C(F)(F)F	-3.6%	-14.7%[46.1 µM]	-14.0%	?	0.9	9.0
COc1ccc2cc([C@H](C)C(=O)N(C)Cc3ccccc3N3CCCC3)ccc2c1	10µM*	?	-22.2%	?	-1.5	3.6
COc1ccccc1NC(=O)CCNS(=O)(=O)c1ccc2c(c1)CCN2C(C)=O	-1.7%	.	0.1%	.	-1.6	-1.5
Cc1ccc(O)c(NC(=O)c2noc(C(C)C)c2[N+](=O)[O-])c1	4.6%	.	90.8%	.	42.3*	48.7
O=C(O)CC1(CC(=O)Nc2ccc(C(F)(F)F)cc2)CCCC1	19.6%	1.4%[46.1 µM]	-8.4%	14.1%[46.1 µM]	-2.9	-3.8
CCOC(=O)c1c(C)[nH]c(C(=O)OCC(=O)c2ccccc2)c1C	?	?	19.3%	?	.	.
C=CCOc1ccc(Br)cc1/C=N/O	11.2µM*	12.9%	-27.8%	-17.8%	-6.2	-31.5
O=S(=O)(c1ccc(C(F)(F)F)cc1)N1CCN(CCOc2ccccc2)CC1	?	-15.9%	-21.7%	-19.9%[46.1 µM]	.	.
COc1cc(SC)ccc1C(=O)NCCOc1ccc(F)cc1	-10.9%	?	13.9%	-5.9%	44.8*	74.1*
Cn1c(NCCN)nc2c1c(=O)n(Cc1ccccc1)c(=O)n2C	.	-4.0%[46.1 µM]	1.1%	-7.1%[46.1 µM]	.	.
COc1ccc2c(c1)/C(=N/OC(=O)c1cccs1)CCC2	-13.2%	-2.3%	-8.6%	20.8%[46.1 µM]	42.3*	43.1
CCc1cc2c(C)ccc(C)c2nc1SCC(=O)Nc1c(C)[nH]c(=O)[nH]c1=O	3.4%	5.7%	-11.3%	33.6%	1.9	13.2
Cc1cc2ccccc2n1CCNC(=O)c1ccc(Br)o1	-18.2%	.	32.5%	.	19.0*	28.4*
O=Cc1c(-c2ccccc2)cc2oc3ccccc3cc1-2	-2.5%	.	-4.5%	.	40.2*	72.2*
CC(C)c1ccc(Nc2c(-c3ccc(N4CCOCC4)cc3)nc3ncccn23)cc1	.	19.8%[46.1 µM]	-5.1%	26.4%[46.1 µM]	.	.
Cc1cccc(NC(=S)N2CCN(S(=O)(=O)c3cccc(F)c3)CC2)c1	6.31µM*	-0.3%	2.1%	?	8.6	6.4
SMILES	HCV inhibitor	Lassa entry inh	FMDV antiviral	MARV entry inh	Cycloheximide cs	Shiga toxin inh
COc1ccc(C(=O)NC(=C(Cl)Cl)S(=O)(=O)c2ccc(C)cc2)cc1	-10.5%	.	-3.9%	.	21.5*	38.7
COC(c1ccccc1)c1nnc(CCC(=O)N2CCN(Cc3cccs3)CC2)o1 (stereo unspecified)	3.5%	4.3%[46.1 µM]	21.5%	2.1%[46.1 µM]	2.2	25.5
CC1(C)C2CCC1(C)C(NC(=O)/C=C/c1ccccc1)C2 (stereo unspecified)	-13.5%	.	-7.6%	?	21.8	57.8
O=C(COC(=O)C1C2CC3OC(=O)C1C3C2)Nc1ccc(Cl)cc1 (stereo unspecified)	9.1%	-18.2%[46.1 µM]	11.7%	-1.9%[46.1 µM]	14.0	5.7
CCOC(=O)c1c(NC(C)=O)sc2c(OCC(O)CN(CC)CC)c(Br)ccc12 (stereo unspecified)	5.62µM*	2.51µM*	14.2%	11.2µM*	-24.9	-27.9
COc1ccc(C(=O)N2CCCC(c3ccccc3)C2)cc1 (stereo unspecified)	-16.5%	4.47µM*	-1.4%	?	-1.8	-9.6
Cc1occc1C(=O)N/N=C/c1ccc(N(C)C)cc1	-16.9%	?	-44.8%	?	22.2*	35.2
CCC(SC1=Nc2ccccc2C2=NC(CC(C)C)C(=O)N12)C(=O)Nc1ccc2c(c1)OCO2 (stereo unspecified)	8.91µM*!	16.1%	32.9%	?	23.0*	40.3*
CN(C)c1ccnc2sc3c(=O)n(-c4ccccc4)cnc3c12	-28.0%	?	0.6%	?	12.0*	18.6
Cc1nnc(SC(=O)N2c3ccccc3Sc3ccccc32)s1	?	20.6µM*	.	?	-2.5	-12.2
O=C(O)c1cc(N/N=C2/CC(c3ccccc3)Oc3ccccc32)ccc1Cl (stereo unspecified)	-1.5%	2.4%	15.8%	?	40.2*	54.2*
c1ccc(-c2noc(C34CC5CC(CC(C5)C3)C4)n2)cc1	7.4%	9.5%	35.7%	-1.0%	13.7*	19.1
CCOC(=O)C1(CCCc2ccccc2)CCN(Cc2cn(CC)nc2C)CC1	11.2µM*	?	?	8.91µM*	-3.4	8.0
CC1(C(=O)N/N=C/c2ccccc2)CC1(Cl)Cl (stereo unspecified)	11.0%	20.7%	17.8%	-24.9%	25.6*	.
CCCCn1c(N)c(N(CC(C)C)C(=O)CCNC(=O)c2ccccc2Cl)c(=O)[nH]c1=O	?	-2.6%	-13.4%	9.0%[46.1 µM]	.	.
Cc1cccc(-n2ccnc2SCC(=O)Nc2cc(C)on2)c1	0.6%	-4.6%	-25.3%	?	5.1	4.0
Cc1c(O)ccc(C(=O)COc2ccc(F)cc2)c1O	9.5%	-11.3%	-22.7%	17.1%	37.7*	i
COc1ccc(CNC(=O)c2c(C)nc3ccccn23)cc1	?	-9.2%	?	-9.3%	4.6	17.8
Cc1ccc(NC(=S)N=Nc2c(O)[nH]c3ccccc23)cc1	-22.5%	?	-11.5%	?	22.2*	52.6*
COc1ccc(-c2csc(C3=C(O)CN(Cc4ccc(S(N)(=O)=O)cc4)C3=N)n2)cc1OC	-16.3%	2.1%	2.8%	1.5%	-2.5	-19.6
O=C(CNC(=O)c1ccc(F)cc1)N/N=C/c1cc(Br)ccc1OCc1ccccc1	?	-9.7%	-15.6%	?	1.3	10.4
Cc1cnc(C(=O)Nc2ccc(OC(F)(F)F)cc2)cn1	-9.4%	.	0.0%	.	26.9*	48.1*
COC(=O)CSc1nc2cc(C)ccc2cc1C#N	-16.8%	-3.6%	44.3%	-5.0%	46.4*	108.2*
